The values below come from PubChem BioAssay (Tox21).

Results filed as inconclusive are left out. Active and inactive are the calls of the source. Unless noted, calls follow the shape of the full dose curve.

Assay [1] in a line: Nuclear factor erythroid 2-related factor 2/antioxidant responsive element (Nrf2/ARE) small molecule agonists: qHTS cell viability counter screen in human keratinocytes (AID 1919968; active = well fitted curve in the direction sought with a large enough effect in the repeat runs; an effect the other way counts as inactive or inconclusive; also: nearly all actives have a fitted effect of over 55% in size; also: potency is read from the fitted curve at half-maximal effect). An outline of the steps:
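In human HaCaT keratinocytes stably expressing an ARE-driven luciferase, compound exposure lasted 23 h at 37 C under 5% CO2. Viable cells are quantified with a protease-based fluorogenic reagent (CellTiter-Fluor) read 1 h after addition.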
(Quantitative high-throughput screening tests each substance at several concentrations.)

A short description of assay [2]: Nuclear factor erythroid 2-related factor 2/antioxidant responsive element (Nrf2/ARE) small molecule agonists: luciferase reporter gene qHTS assay in human keratinocytes (AID 1919969). Also: nearly all actives have a fitted effect of over 35% in size. Also: potency is read from the fitted curve at half-maximal effect.
Assay [3] addresses Gonadotropin-releasing hormone receptor (Homo sapiens) (UniProt P30968). The assay can be described thus: Human gonadotropin-releasing hormone receptor (GnRHR) small molecule agonists, calcium flux assay in GnRHR-HEK293 cells (AID 1920063). Also: nearly all actives have a fitted effect of over 35% in size. An outline of the steps: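 Intracellular calcium rise is the read-out: engineered human GnRHR HEK293 cells, dye-loaded, are exposed to DMSO-dissolved compounds and fluorescence at Ex/Em 480/540 is tracked for 3 min.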
Background: A change in cytosolic calcium serves as a functional read-out for many receptors and channels.

For assay [4], the target named is KiSS-1 receptor (Homo sapiens) (UniProt Q969F8). The assay can be described thus: Human kisspeptin (KISS1R) small molecule agonists, calcium flux assay in KISS1R-HEK293 cells (AID 1920064; active = well fitted curve in the direction sought with a large enough effect in the repeat runs; an effect the other way counts as inactive or inconclusive). The gist of the method: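 Concentration-response testing used 15 concentrations in triplicate on human KISS1R-expressing HEK293 cells. Calcium-dependent fluorescence (Ex/Em 480/540) was followed kinetically for 3 min after compound transfer.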
Chain of KiSS-1 receptor (Homo sapiens) (Q969F8 whole entry, looked up): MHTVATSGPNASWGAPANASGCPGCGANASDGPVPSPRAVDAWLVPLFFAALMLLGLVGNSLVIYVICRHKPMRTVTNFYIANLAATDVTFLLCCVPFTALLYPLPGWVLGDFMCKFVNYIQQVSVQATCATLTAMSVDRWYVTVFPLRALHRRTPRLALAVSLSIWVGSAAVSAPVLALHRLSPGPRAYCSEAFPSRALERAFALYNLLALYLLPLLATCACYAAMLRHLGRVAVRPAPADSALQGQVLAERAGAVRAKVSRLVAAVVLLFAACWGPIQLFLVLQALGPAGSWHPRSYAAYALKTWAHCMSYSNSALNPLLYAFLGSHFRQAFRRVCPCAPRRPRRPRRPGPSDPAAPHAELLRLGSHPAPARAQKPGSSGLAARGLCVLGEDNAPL

The nature of assay [5]: G protein-coupled receptor (GPCR) small molecule agonists, calcium flux assay: HEK293 wild type cell line counter screen (AID 1920065). An outline of the steps:
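Fluorescence intensity signals activation. After overnight (18 h) culture and a 1 h calcium dye load at 37 C, compounds are added by pin tool and the plate read at 480/540 nm for 3 min in 1 s steps.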

The nature of assay [6]: p53 small molecule agonists, cell-based qHTS assay with human liver microsomes (AID 1963577).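 Also: p53 response element beta-lactamase reporter cells with liver microsomes plus NADPH.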 The gist of the method:
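p53RE-bla cells; 5 h settle, 37 C/5% CO2; cpd + HLM 0.5 mg/mL + NADPH 0.5 mg/mL (final); 16 h 37 C; LiveBLAzer 2 h RT dark; fluorescence readout.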

Assay [7] in a line: p53 small molecule agonists, cell-based qHTS assay with rat liver microsomes (AID 1963578). An outline of the steps: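 Rat liver microsome activation: microsomes 0.5 mg/mL, NADPH 0.5 mg/mL final; p53RE-bla cells, 16 h 37 C; LiveBLAzer readout, 2 h RT dark.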
Assay [8] can be described thus: p53 small molecule agonists, cell-based qHTS assay with human liver microsomes: qHTS cell viability counter screen (AID 1963579). Also: nearly all actives have a fitted effect of over 45% in size. An outline of the steps:
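Luminescent CellTiter-Glo read-out, 30 min at room temperature, gauged cytotoxicity in p53RE-bla cells exposed 16 h at 37 C to DMSO-dissolved compounds with metabolic activation by human liver microsomes and NADPH, each 0.5 mg/mL final.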

The nature of assay [9]: p53 small molecule agonists, cell-based qHTS assay with rat liver microsomes: qHTS cell viability counter screen (AID 1963580). Also: nearly all actives have a fitted effect of over 45% in size. An outline of the steps:
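After the beta-lactamase ratio was read, CellTiter-Glo was added to the same wells and luminescence measured at 30 min; cells had been treated 16 h at 37 C with compounds, rat liver microsomes and NADPH (0.5 mg/mL final each).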

The nature of assay [10]: p53 small molecule agonists, cell-based qHTS assay: qHTS cell viability counter screen (AID 1963581). Also: nearly all actives have a fitted effect of over 45% in size. The gist of the method: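 Luminescence from CellTiter-Glo, reflecting ATP content, serves as the cytotoxicity measure; it is taken after the 2 h reporter substrate step in HCT-116 p53RE-bla cells dosed for 16 h at 37 C.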
Assay [11] concerns the target 5-hydroxytryptamine receptor 2A (Homo sapiens) (UniProt P28223). The assay can be described thus: 5-hydroxytryptamine receptor 2A (HTR2A) small molecule antagonists, cell-based qHTS assay (AID 1963586). Also: nearly all actives have a fitted effect of over 45% in size. The gist of the method: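 CHO cells stably expressing human HTR2A were plated for 18 h at 37 C, then loaded with calcium dye for 1 h. Compounds were preincubated 5 min at room temperature before DOI (4 nM solution) was added. Kinetic fluorescence was read for 3 min.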

Assay [12] shares this target. The assay can be described thus: 5-hydroxytryptamine receptor 2A (HTR2A) small molecule agonists, cell-based qHTS assay (AID 1963587). Also: nearly all actives have a fitted effect of over 30% in size. Also: potency is read from the fitted curve at half-maximal effect. An outline of the steps: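 CHO cells stably expressing human HTR2A, plated 18 h, loaded with calcium dye 1 h at 37 C. Agonist mode: compounds added and intracellular calcium fluorescence recorded kinetically for 2 min at 1 sec intervals.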

Assay [13] deals with Muscarinic acetylcholine receptor M1 (Homo sapiens) (UniProt P11229). The assay can be described thus: Cholinergic receptor muscarinic 1 (CHRM1) small molecule antagonists, cell-based qHTS assay (AID 1963588). Also: nearly all actives have a fitted effect of over 40% in size. The gist of the method: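 Compounds were tested at 15 concentrations in three independent runs. Dye-loaded CHRM1-CHO cells were exposed 5 min at room temperature before stimulation by acetylcholine added at 50nM. Intracellular calcium was read kinetically on FDSS for 3 min.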
Chain of Muscarinic acetylcholine receptor M1 (Homo sapiens) (P11229 whole entry, looked up): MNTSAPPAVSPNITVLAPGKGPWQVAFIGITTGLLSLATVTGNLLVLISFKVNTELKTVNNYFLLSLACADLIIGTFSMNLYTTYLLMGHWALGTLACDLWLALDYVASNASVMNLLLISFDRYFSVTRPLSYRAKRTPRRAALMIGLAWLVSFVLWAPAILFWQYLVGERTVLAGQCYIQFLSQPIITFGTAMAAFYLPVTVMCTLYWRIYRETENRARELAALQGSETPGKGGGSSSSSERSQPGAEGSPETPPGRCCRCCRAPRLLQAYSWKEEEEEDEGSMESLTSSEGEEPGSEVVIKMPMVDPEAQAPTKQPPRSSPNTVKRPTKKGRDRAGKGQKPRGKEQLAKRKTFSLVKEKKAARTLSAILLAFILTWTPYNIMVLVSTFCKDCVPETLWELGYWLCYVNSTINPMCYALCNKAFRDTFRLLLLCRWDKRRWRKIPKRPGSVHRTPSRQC

The target is the same in assay [14]. The assay can be described thus: Cholinergic receptor muscarinic 1 (CHRM1) small molecule agonists, cell-based qHTS assay (AID 1963589). Also: nearly all actives have a fitted effect of over 35% in size. The gist of the method: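 Fluorescent calcium dye reports M1 activation in stably transfected CHO cells. Compounds, 15 concentrations, added after 1 h dye loading at 37 C; kinetic reading at 1 sec intervals.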
Assay [15] can be described thus: cAMP Responsive Elements (CRE) small molecule agonists, cell-based qHTS assay (AID 1963590). An outline of the steps: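 Compound exposure lasted 3 h at 37 C/5% CO2 in CRE-bla HEK 293T cells grown in assay medium with 10% dialyzed FBS and 25 mM HEPES. Reporter signal came from LiveBLAzer B/G FRET substrate, 2 h, room temperature.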
Assay [16] in a line: cAMP Responsive Elements (CRE) small molecule antagonists, cell-based qHTS assay (AID 1963591; active = well fitted inhibition curve with a large enough effect in the signal ratio in the repeat runs, not every such curve was filed as active; the % refers to the signal ratio). The gist of the method:
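Stimulation used NKH477 at a final 0.25 uM for 3 h in compound-treated CRE-bla HEK293T cells, seeded 18 h beforehand. Reporter activity was measured with LiveBLAzer B/G FRET substrate after 2 h at room temperature.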

For assay [17], the target named is Beta-2 adrenergic receptor (Homo sapiens) (UniProt P07550). The assay can be described thus: Adrenergic beta2 receptor (ADRB2) small molecule antagonists, cell-based qHTS assay (AID 1963592). Also: series mostly up to about 92 µM; nearly all actives have a fitted effect of over 50% in size. The gist of the method: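 Assay format: CHO-ADRB2 cells, 18-20hr seeding at 37C/5% CO2, then compound plus 1nM isoproterenol agonist mix for 0.5hr RT. Homogeneous time-resolved fluorescence cAMP detection after 1hr, expressed as 665/615 nm ratio.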
Chain of Beta-2 adrenergic receptor (Homo sapiens) (P07550 whole entry, looked up): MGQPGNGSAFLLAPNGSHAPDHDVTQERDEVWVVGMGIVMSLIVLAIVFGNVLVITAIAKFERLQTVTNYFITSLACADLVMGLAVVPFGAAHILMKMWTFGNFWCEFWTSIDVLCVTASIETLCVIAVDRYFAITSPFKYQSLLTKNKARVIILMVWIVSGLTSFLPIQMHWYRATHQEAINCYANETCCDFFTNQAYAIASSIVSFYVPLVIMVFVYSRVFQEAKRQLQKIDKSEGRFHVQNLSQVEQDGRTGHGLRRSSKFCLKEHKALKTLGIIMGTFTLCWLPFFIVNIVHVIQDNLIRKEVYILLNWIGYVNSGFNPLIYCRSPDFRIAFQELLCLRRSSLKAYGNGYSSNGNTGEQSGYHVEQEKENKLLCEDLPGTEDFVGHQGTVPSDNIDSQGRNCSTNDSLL

Assay [18] deals with D(2) dopamine receptor (Homo sapiens) (UniProt P14416). The assay can be described thus: Dopamine D2 receptor (DRD2) small molecule agonists, cell-based qHTS assay (AID 1963594). Also: nearly all actives have a fitted effect of over 35% in size. Also: potency is read from the fitted curve at half-maximal effect. The gist of the method:
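HEK293 cells stably expressing human DRD2, pre-treated with PDE inhibitor Ro20-1724 (0.1 mM final) and compound 10 min at room temperature, then stimulated with NKH477 (200nM […]) for 30 min. cAMP read by HTRF (665/620 nm).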

The target is the same in assay [19]. The assay can be described thus: Dopamine D2 receptor (DRD2) small molecule antagonists, cell-based qHTS assay (AID 1963595; active = well fitted inhibition curve with a large enough effect in the signal ratio in the repeat runs, with a control signal flat; the % refers to the signal ratio). The gist of the method: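 Antagonist mode in DRD2-HEK293 cells: after compound addition with 0.1 mM Ro20-1724, cells received quinpirole (12 nM) and NKH477 (200 nM) for 30 min at room temperature; HTRF cAMP read after 1 h detection.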

Assay [20] is described as follows: p53 small molecule agonists, cell-based qHTS assay (AID 1963582; active = well fitted activation curve with a large enough effect in the signal ratio in the repeat runs, not every such curve was filed as active; the % refers to the signal ratio). The gist of the method: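 After plating, p53RE-bla cells sat 5 h in the incubator; compounds or DMSO vehicle were pinned in; a 16 h incubation at 37 C followed; FRET substrate was added and, 2 h later at RT, fluorescence was measured.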

Chain of 5-hydroxytryptamine receptor 2A (Homo sapiens) (P28223 whole entry, looked up): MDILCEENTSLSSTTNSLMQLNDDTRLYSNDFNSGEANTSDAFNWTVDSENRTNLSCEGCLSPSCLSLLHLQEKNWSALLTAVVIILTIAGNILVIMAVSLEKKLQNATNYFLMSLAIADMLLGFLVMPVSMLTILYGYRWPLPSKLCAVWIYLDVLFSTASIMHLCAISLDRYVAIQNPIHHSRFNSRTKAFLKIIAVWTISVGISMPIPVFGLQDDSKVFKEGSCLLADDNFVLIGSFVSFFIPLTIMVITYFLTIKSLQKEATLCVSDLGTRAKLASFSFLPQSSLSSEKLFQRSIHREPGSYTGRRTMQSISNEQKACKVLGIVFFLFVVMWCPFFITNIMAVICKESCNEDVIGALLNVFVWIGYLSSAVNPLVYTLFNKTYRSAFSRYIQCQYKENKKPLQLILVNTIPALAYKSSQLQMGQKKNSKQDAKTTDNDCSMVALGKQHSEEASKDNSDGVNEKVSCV
Chain of D(2) dopamine receptor (Homo sapiens) (P14416 whole entry, looked up): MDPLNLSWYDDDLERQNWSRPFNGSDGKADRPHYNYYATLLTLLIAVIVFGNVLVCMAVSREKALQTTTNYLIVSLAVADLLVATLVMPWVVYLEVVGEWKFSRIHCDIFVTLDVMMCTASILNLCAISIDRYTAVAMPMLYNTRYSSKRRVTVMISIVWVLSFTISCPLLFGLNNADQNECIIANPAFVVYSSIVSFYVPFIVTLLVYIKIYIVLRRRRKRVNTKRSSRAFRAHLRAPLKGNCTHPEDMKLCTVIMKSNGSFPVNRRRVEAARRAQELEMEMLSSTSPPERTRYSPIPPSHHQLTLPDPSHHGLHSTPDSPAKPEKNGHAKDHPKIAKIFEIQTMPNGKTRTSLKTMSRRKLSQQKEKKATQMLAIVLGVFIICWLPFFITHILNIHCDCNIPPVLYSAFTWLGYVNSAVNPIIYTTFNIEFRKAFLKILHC
Chain of Gonadotropin-releasing hormone receptor (Homo sapiens) (P30968 whole entry, looked up): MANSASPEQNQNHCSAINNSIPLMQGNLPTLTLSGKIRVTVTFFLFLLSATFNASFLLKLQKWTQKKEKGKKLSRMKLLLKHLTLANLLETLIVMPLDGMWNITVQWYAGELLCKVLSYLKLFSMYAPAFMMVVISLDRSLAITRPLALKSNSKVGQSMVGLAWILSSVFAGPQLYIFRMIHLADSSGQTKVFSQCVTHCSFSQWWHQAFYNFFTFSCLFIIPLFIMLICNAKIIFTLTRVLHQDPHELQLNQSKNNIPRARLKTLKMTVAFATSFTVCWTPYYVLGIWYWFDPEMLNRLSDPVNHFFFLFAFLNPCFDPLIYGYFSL

On to `N#C/C=C/c1ccccc1`, for which the Potency entry in assay [1], in assay [2], in assay [3], in assay [4], in assay [5] and in assay [6] was “inactive” in each case. Moreover, the Potency result in assay [7], in [8], in assay [9], in [10], in [11] and in assay [12] was “inactive” in each case. For the same molecule, the Potency result in assay [13], in [14], in assay [15], in assay [16], in [17] and in assay [18] was “inactive” in each case. Also, the Potency result in [19] was “inactive”.
For `NC1=NC(=O)C(c2ccccc2)O1` (stereo not drawn), the Potency entry in [1], in assay [2], in assay [3], in [4], in [5] and in [6] was “inactive” throughout. The Potency result in assay [7], in assay [8], in assay [9], in assay [10], in assay [20] and in [15] was “inactive” each time. Moreover, the Potency entry in assay [16], in [17] and in [18] was “inactive” throughout.
On to `CNC(C)Cc1ccccc1OC` (stereo not drawn), for which the Potency result in [1], in assay [2], in assay [3], in assay [4], in assay [5] and in assay [6] was “inactive” in each case. Also, the Potency result in [7], in [8], in assay [9], in assay [10], in assay [20] and in assay [13] was “inactive” each time. In addition, the Potency entry in assay [14], in assay [15], in [18] and in assay [19] was “inactive” in each case. For the same molecule, the Potency in assay [12] is 0.848 µM (active).
As to `O=C(CCl)Nc1ccccc1`, the Potency is 21.7 µM (active) in assay [1] and 15.4 µM (active) in assay [2]. The Potency entry in [3], in assay [4], in [5], in assay [6], in [7] and in assay [8] was “inactive” each time. For the same molecule, the Potency entry in [9], in [10], in assay [11], in [12], in [13] and in assay [14] was “inactive” each time. The Potency entry in [16], in assay [17], in [18] and in [19] was “inactive” each time.
`O=C(O)c1ccc2[nH]cc(CCCCN3CC=C(c4ccccc4)CC3)c2c1`: the Potency entry in assay [1], in assay [2], in assay [3], in assay [4], in assay [5] and in assay [6] was “inactive” throughout. Further, the Potency result in [7], in [8], in assay [9], in [10], in assay [20] and in assay [12] was “inactive” in each case. Further, the Potency result in assay [13], in [14], in assay [17] and in assay [19] was “inactive” each time. Besides, the Potency in [18] was 0.0084 µM (active).
Consider `CCSC(C)CC1CC(=O)C(/C(CC)=N/OC/C=C/Cl)=C(O)C1` (stereo not drawn), for which the Potency result in [1], in assay [2], in assay [3], in [4], in assay [5] and in assay [6] was “inactive” in each case. In addition, the Potency entry in assay [7], in assay [8], in assay [9], in assay [10], in assay [11] and in assay [12] was “inactive” in each case. The Potency result in assay [13], in assay [14], in [15], in assay [16], in [18] and in assay [19] was “inactive” each time.
With `COc1ccc2c(c1OC)C(=O)O[C@H]2[C@@H]1c2cc3c(cc2CCN1C)OCO3`, the Potency entry in assay [1], in assay [2], in assay [3], in assay [4], in [5] and in [6] was “inactive” in each case. For the same molecule, the Potency entry in [7], in [8], in assay [9], in [10], in assay [11] and in assay [12] was “inactive” each time. For the same molecule, the Potency result in assay [14], in assay [15], in assay [16], in [17] and in assay [19] was “inactive” throughout.
Take `COc1cc(C=O)cc2c1[C@H](COC(N)=O)[C@]1(OC(C)=O)ON2C[C@H]2[C@@H]1N2C(C)=O`: the Potency in [1] is 9.69 µM (active). For the same molecule, the Potency entry in assay [2], in assay [3], in [4], in [5], in [6] and in assay [7] was “inactive” in each case. The Potency result in assay [8], in assay [9], in assay [10], in [11], in assay [12] and in assay [13] was “inactive” throughout. In addition, the Potency result in assay [14], in assay [15], in assay [18] and in [19] was “inactive” throughout.
